Reference: publication PMC7862700, “An all-to-all approach to the identification of sequence-specific readers for epigenetic DNA modifications on cytosine”

Experiments:
Assay in all cases: DAPPL (digital affinity profiling via proximity ligation, sequencing); 10 mM Tris-HCl pH 7.5, 50 mM NaCl, 1 mM DTT, 4% glycerol, room temperature, 30 min; GST-TFs on glutathione beads, 16-mer random dsDNA library, 0.1% formaldehyde crosslink after washing; high values mean tight binding
[1] = target: T1, FLI1 (Homo sapiens, UniProt Q01543 1-452); conditions: protein: recombinant; tags: N-terminal GST; dsDNA, one strand shown
T1 sequence: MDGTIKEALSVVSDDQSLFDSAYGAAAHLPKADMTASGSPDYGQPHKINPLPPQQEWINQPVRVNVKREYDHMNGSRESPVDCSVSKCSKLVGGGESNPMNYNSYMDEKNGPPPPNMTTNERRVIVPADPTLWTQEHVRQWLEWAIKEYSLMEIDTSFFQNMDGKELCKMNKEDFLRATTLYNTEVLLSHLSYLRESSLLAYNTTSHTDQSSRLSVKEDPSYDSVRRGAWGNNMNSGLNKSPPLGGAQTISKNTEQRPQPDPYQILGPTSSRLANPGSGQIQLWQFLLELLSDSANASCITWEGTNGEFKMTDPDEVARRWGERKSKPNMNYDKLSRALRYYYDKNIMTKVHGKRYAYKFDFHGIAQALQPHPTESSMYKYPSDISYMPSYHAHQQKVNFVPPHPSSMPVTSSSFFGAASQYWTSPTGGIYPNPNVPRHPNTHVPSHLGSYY
How it was run: (§1)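 A tag-only sample was pooled with DNA-barcoded human transcription factors that had been expressed in yeast as GST fusions and captured on glutathione beads. The pools were incubated for 30 min at room temperature with 200 nmole of a random double-stranded 16-mer DNA library in Tris/NaCl/DTT/glycerol buffer, then washed, crosslinked with 0.1% formaldehyde, proximity-ligated (BsaI/T4 ligase, 1 h, 37 °C), PCR-amplified and sequenced on an Illumina NextSeq500. Binding signal is each hexamer's read frequency for a factor divided by its frequency for the tag-only sample.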

[2] = target: T2, ELK1 (Homo sapiens, UniProt P19419 1-428); conditions: protein: recombinant; tags: N-terminal GST; dsDNA, one strand shown
T2 sequence: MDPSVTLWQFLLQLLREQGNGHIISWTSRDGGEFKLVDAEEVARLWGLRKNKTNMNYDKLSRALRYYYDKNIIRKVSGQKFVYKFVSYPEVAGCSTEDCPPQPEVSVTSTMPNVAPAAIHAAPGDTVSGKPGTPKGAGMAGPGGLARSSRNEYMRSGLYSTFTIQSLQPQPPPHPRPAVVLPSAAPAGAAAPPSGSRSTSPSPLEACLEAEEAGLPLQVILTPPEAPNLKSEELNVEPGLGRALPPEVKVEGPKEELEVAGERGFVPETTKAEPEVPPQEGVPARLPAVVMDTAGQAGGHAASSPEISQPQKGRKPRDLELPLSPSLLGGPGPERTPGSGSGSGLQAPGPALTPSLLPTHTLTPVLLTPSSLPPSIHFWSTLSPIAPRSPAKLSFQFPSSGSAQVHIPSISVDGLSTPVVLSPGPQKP
How it was run: as §1

[3] = target: T3, GABPA (Homo sapiens, UniProt Q06546 1-454); conditions: protein: recombinant; tags: N-terminal GST; dsDNA, one strand shown
T3 sequence: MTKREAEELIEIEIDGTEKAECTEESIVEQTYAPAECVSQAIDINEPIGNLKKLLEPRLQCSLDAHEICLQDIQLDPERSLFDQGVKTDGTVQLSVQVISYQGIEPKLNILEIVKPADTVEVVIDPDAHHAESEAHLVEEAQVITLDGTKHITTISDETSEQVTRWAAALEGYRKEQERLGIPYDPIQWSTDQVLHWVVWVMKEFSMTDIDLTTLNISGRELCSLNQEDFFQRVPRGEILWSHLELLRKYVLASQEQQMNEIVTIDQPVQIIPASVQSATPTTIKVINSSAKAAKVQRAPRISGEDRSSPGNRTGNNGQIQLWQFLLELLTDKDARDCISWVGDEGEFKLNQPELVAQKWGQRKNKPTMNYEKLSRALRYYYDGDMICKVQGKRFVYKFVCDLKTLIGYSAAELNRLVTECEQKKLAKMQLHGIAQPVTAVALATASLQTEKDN
How it was run: as §1

[4] = target: T4, ERG (Homo sapiens, UniProt P11308 1-479); conditions: protein: recombinant; tags: N-terminal GST; dsDNA, one strand shown
T4 sequence: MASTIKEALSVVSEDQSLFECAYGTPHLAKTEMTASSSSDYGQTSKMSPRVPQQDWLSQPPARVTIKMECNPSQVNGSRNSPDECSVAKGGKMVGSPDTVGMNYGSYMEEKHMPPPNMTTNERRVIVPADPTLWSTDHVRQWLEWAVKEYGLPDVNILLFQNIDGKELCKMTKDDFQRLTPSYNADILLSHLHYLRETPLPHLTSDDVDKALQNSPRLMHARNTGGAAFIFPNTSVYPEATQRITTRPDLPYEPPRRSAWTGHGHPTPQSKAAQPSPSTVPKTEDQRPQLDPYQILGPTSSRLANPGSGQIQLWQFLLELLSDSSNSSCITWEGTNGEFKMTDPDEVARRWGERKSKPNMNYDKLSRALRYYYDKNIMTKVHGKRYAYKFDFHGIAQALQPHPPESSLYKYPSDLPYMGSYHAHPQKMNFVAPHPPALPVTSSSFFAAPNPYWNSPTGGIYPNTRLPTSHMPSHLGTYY
How it was run: as §1

[5] = target: ELF1 (Homo sapiens, UniProt P32519 1-619); conditions: protein: recombinant; tags: N-terminal GST; dsDNA, one strand shown
ELF1, sequence (P32519 whole entry): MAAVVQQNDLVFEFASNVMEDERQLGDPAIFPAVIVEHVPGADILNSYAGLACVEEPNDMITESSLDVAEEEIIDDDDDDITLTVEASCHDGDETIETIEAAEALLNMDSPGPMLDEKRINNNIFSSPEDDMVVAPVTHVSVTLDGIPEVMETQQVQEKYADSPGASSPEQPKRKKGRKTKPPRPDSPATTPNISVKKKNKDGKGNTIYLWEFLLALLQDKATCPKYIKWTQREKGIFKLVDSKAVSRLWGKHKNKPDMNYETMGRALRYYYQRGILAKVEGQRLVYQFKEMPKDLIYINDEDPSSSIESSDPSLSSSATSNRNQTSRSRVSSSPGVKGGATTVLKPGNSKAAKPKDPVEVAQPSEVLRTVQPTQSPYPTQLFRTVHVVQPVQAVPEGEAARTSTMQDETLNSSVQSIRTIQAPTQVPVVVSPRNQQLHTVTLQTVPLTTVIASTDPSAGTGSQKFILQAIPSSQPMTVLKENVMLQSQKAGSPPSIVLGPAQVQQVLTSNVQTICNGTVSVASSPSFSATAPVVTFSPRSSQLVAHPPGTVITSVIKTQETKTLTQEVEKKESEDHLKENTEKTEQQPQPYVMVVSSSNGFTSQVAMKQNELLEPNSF
How it was run: as §1

[6] = target: T5, EHF (Homo sapiens, UniProt Q9NZC4 1-300); conditions: protein: recombinant; tags: N-terminal GST; dsDNA, one strand shown
T5 sequence: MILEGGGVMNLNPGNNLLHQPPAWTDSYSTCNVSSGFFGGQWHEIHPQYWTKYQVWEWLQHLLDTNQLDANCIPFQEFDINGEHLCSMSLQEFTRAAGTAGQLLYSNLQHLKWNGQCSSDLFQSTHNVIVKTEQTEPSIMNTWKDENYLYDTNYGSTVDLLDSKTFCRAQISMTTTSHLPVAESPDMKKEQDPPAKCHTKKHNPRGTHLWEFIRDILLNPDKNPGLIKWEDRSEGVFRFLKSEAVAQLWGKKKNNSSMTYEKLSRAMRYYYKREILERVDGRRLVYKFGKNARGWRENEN
How it was run: as §1

[7] = target: SPI1 (Homo sapiens, UniProt P17947 1-270); conditions: protein: recombinant; tags: N-terminal GST; dsDNA, one strand shown
How it was run: as §1

[8] = target: SPIB (Homo sapiens, UniProt Q01892 1-262); conditions: protein: recombinant; tags: N-terminal GST; dsDNA, one strand shown
SPIB, sequence (Q01892 whole entry): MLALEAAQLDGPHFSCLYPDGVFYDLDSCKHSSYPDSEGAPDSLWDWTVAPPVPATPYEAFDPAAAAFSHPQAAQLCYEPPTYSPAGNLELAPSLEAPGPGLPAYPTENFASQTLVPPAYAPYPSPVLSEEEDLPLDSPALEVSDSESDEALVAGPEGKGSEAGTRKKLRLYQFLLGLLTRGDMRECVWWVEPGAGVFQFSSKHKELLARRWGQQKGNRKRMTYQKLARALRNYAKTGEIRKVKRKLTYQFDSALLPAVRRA
How it was run: as §1

[9] = target: T6, FEV (Homo sapiens, UniProt Q99581 1-238); conditions: protein: recombinant; tags: N-terminal GST; dsDNA, one strand shown
T6 sequence: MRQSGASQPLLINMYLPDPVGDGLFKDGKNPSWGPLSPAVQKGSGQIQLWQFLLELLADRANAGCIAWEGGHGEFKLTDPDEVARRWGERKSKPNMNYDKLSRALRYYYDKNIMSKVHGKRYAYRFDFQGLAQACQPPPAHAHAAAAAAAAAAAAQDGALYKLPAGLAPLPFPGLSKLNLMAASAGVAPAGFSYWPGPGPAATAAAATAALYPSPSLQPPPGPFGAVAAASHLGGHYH
How it was run: as §1

[10] = target: ETV5 (Homo sapiens, UniProt P41161 1-510); conditions: protein: recombinant; tags: N-terminal GST; dsDNA, one strand shown
ETV5, sequence (P41161 whole entry): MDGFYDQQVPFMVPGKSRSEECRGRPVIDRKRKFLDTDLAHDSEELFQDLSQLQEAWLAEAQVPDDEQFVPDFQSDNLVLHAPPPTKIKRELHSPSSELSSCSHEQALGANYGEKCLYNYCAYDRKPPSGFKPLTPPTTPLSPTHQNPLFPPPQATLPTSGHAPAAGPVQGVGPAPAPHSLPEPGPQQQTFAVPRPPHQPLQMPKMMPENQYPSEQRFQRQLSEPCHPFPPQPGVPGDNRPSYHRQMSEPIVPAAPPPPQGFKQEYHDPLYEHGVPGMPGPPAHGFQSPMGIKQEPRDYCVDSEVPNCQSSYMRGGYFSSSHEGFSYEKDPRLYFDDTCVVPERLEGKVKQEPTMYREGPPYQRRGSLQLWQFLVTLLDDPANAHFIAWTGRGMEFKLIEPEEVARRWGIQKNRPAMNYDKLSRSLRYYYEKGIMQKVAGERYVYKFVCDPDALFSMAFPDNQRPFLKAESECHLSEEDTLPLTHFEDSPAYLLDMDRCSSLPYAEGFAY
How it was run: as §1

[11] = target: HSF1 (Homo sapiens, UniProt Q00613 1-529); conditions: protein: recombinant; tags: N-terminal GST; chain copies: 3; dsDNA, one strand shown
HSF1, sequence (Q00613 whole entry): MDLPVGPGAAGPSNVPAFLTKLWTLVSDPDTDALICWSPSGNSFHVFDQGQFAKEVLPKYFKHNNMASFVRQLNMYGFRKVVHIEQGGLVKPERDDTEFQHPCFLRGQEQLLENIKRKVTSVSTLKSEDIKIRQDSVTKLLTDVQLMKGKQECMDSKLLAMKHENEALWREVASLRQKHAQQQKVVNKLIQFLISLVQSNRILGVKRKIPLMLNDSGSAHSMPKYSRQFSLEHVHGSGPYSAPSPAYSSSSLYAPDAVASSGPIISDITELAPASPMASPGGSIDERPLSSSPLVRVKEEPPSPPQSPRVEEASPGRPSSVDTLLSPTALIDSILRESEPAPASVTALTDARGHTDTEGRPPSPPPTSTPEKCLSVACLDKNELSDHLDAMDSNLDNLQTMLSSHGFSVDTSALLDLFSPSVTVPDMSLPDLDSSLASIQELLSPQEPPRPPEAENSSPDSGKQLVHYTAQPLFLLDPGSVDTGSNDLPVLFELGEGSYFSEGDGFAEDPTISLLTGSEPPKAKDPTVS
How it was run: as §1

[12] = target: T7, SPIC (Homo sapiens, UniProt Q8N5J4 1-248); conditions: protein: recombinant; tags: N-terminal GST; dsDNA, one strand shown
T7 sequence: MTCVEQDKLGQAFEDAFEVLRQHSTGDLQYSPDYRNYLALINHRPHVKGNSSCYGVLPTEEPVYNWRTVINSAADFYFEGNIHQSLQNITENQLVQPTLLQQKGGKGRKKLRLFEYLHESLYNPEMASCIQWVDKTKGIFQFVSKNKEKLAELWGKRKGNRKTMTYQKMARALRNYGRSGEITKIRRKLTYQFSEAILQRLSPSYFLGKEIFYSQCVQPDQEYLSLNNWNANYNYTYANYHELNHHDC
How it was run: as §1

[13] = target: ELF4 (Homo sapiens, UniProt Q99607 1-663); conditions: protein: recombinant; tags: N-terminal GST; dsDNA, one strand shown
ELF4, sequence (Q99607 whole entry): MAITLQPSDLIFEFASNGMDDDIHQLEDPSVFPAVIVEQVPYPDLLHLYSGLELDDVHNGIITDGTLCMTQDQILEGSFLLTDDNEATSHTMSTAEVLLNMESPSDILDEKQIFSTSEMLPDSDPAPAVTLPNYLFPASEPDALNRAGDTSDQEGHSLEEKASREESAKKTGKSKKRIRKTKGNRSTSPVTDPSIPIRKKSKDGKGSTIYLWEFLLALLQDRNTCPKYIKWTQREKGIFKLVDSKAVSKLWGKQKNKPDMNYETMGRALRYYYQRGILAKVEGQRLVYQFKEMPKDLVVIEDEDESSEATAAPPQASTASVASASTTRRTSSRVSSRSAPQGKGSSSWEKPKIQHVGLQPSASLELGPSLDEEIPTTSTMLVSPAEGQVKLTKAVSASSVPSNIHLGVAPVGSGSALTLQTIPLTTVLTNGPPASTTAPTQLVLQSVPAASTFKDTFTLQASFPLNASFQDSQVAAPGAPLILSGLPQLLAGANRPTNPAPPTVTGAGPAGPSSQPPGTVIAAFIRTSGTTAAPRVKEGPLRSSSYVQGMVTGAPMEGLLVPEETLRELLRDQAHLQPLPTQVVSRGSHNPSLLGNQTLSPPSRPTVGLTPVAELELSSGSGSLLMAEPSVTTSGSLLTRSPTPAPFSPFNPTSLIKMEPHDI
How it was run: as §1

[14] = target: T8, ELF3 (Homo sapiens, UniProt P78545 1-371); conditions: protein: recombinant; tags: N-terminal GST; dsDNA, one strand shown
T8 sequence: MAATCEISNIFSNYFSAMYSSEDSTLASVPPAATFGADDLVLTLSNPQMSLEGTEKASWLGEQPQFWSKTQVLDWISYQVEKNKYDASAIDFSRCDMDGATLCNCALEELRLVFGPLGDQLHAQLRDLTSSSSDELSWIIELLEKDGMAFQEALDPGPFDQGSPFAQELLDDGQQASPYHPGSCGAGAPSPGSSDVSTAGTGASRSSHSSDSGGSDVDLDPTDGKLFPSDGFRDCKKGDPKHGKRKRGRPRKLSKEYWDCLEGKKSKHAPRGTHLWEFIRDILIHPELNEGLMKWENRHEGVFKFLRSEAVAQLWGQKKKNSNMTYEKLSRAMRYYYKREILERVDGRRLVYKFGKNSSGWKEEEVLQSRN
How it was run: as §1

[15] = target: CRX (Homo sapiens, UniProt O43186 1-299); conditions: protein: recombinant; tags: N-terminal GST; dsDNA, one strand shown
CRX, sequence (O43186 whole entry): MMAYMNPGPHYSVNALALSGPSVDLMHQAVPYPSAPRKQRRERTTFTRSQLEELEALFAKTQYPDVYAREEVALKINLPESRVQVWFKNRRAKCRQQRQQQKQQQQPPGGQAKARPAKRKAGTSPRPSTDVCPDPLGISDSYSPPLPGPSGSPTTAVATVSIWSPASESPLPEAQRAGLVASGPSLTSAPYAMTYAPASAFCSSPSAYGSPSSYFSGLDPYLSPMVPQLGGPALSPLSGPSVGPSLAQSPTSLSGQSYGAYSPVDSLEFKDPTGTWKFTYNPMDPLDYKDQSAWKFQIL
How it was run: as §1

[16] = target: T9, ELK3 (Homo sapiens, UniProt P41970 1-407); conditions: protein: recombinant; tags: N-terminal GST; dsDNA, one strand shown
T9 sequence: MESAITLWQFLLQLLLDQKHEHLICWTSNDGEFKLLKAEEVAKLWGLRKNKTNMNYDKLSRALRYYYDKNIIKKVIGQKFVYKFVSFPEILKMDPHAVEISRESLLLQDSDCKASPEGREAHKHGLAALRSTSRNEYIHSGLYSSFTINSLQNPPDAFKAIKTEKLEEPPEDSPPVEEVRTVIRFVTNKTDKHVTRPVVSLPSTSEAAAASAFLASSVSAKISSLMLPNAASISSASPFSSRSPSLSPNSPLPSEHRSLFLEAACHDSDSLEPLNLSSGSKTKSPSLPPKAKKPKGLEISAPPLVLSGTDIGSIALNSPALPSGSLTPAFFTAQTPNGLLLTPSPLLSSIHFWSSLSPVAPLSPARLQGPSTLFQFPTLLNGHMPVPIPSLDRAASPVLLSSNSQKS
How it was run: as §1

[17] = target: ETV1 (Homo sapiens, UniProt P50549 1-477); conditions: protein: recombinant; tags: N-terminal GST; dsDNA, one strand shown
ETV1, sequence (P50549 whole entry): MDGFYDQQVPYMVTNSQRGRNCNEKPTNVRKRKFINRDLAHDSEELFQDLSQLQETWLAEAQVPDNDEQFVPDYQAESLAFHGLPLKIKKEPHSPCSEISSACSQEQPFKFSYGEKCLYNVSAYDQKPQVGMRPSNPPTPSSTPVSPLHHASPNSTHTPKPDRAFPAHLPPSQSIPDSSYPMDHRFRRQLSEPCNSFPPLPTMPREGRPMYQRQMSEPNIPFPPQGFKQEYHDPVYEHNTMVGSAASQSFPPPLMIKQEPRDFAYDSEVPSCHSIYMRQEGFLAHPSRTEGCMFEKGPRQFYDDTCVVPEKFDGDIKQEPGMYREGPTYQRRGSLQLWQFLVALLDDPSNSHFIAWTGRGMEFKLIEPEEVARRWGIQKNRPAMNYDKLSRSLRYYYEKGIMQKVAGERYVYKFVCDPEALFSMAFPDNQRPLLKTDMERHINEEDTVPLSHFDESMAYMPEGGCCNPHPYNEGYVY
How it was run: as §1

**Q.** Which results are given for AGACTT?
**A.** binding signal [1]: 1.09 fold enrichment (6-mer frequency, TF over GST control); binding signal [2]: 1.04 fold enrichment (6-mer frequency, TF over GST control); binding signal [3]: 1.03 fold enrichment (6-mer frequency, TF over GST control); binding signal [4]: 1.09 fold enrichment (6-mer frequency, TF over GST control); binding signal [5]: 1.01 fold enrichment (6-mer frequency, TF over GST control); binding signal [6]: 1.08 fold enrichment (6-mer frequency, TF over GST control); binding signal [7]: 1.09 fold enrichment (6-mer frequency, TF over GST control); binding signal [8]: 1.04 fold enrichment (6-mer frequency, TF over GST control); binding signal [9]: 1.05 fold enrichment (6-mer frequency, TF over GST control); binding signal [10]: 1.05 fold enrichment (6-mer frequency, TF over GST control); binding signal [11]: 1.15 fold enrichment (6-mer frequency, TF over GST control); binding signal [12]: 1.08 fold enrichment (6-mer frequency, TF over GST control); binding signal [13]: 1.02 fold enrichment (6-mer frequency, TF over GST control); binding signal [14]: 1.13 fold enrichment (6-mer frequency, TF over GST control); binding signal [15]: 1.24 fold enrichment (6-mer frequency, TF over GST control)

**Q.** What does the source list for CAAGAA?
**A.** binding signal [1]: 1.03 fold enrichment (6-mer frequency, TF over GST control); binding signal [2]: 1.11 fold enrichment (6-mer frequency, TF over GST control); binding signal [3]: 1.02 fold enrichment (6-mer frequency, TF over GST control); binding signal [4]: 1.11 fold enrichment (6-mer frequency, TF over GST control); binding signal [5]: 1.03 fold enrichment (6-mer frequency, TF over GST control); binding signal [6]: 1.04 fold enrichment (6-mer frequency, TF over GST control); binding signal [7]: 1.06 fold enrichment (6-mer frequency, TF over GST control); binding signal [16]: 1.06 fold enrichment (6-mer frequency, TF over GST control); binding signal [10]: 1.09 fold enrichment (6-mer frequency, TF over GST control); binding signal [11]: 1.51 fold enrichment (6-mer frequency, TF over GST control); binding signal [12]: 1.09 fold enrichment (6-mer frequency, TF over GST control); binding signal [13]: 1.06 fold enrichment (6-mer frequency, TF over GST control); binding signal [14]: 1.11 fold enrichment (6-mer frequency, TF over GST control); binding signal [15]: 1.08 fold enrichment (6-mer frequency, TF over GST control); binding signal [17]: 1.05 fold enrichment (6-mer frequency, TF over GST control)
